Measured values taken from PubChem BioAssay (NCI).
Compounds without any hit were thinned out: in the full panel of roughly 79,000, 15% have a hit. Unmarked numbers belong to inactive results. Activity calls are given as the source filed them. No stated cut-off is given here; in the data, active means growth inhibition above about 70%; inactive means the rest.

How the values were obtained:
[1] = NCI Yeast Anticancer Drug Screen. Data for the rad50 strain (AID 155);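 further: 0% = growth of vehicle-only cultures of the same strain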; conditions: S. cerevisiae rad50 strain growth inhibition, active compounds read high
Method in brief: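 Cells are treated with compound, grown, and their growth is then scored against vehicle-only cultures of the same repair-deficient yeast strain.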

[2] = NCI Yeast Anticancer Drug Screen. Data for the mec2-1 strain (AID 157); conditions: S. cerevisiae mec2-1 strain, active compounds read high
Method in brief: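 mec2-1 yeast strain, carrying an alteration in DNA damage repair or cell cycle control, was exposed to compounds; growth inhibition was measured relative to vehicle-treated controls.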

[3] = NCI Yeast Anticancer Drug Screen. Data for the sgs1 mgt1 strain (AID 161);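 further: 0% = growth of cultures given vehicle only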; conditions: S. cerevisiae sgs1 mgt1 strain, active compounds read high
Method in brief: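 Compounds are added to genetically altered yeast, and growth is compared with cultures given vehicle alone to give percent inhibition.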

[4] = NCI Yeast Anticancer Drug Screen. Data for the cln2 rad14 strain (AID 165);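 further: 0% = growth equal to vehicle treated cultures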; conditions: S. cerevisiae cln2 rad14 strain, active compounds read high
Method in brief: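 Yeast carrying cln2 and rad14 alterations (cell cycle control and DNA damage repair) were exposed to compounds. Growth inhibition was measured against vehicle-treated controls.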

[5] = NCI Yeast Anticancer Drug Screen. Data for the bub3 strain (AID 167); conditions: S. cerevisiae bub3 mutant strain, active compounds read high
Method in brief: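 Part of a panel of yeast mutants defective in DNA damage repair or cell cycle regulation. Each strain is grown with compound, and inhibition is calculated relative to solvent-treated cultures.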

[6] = NCI Yeast Anticancer Drug Screen. Data for the mlh1 rad18 strain (AID 175); conditions: S. cerevisiae mlh1 rad18 strain growth inhibition, active compounds read high
Method in brief: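 Growth inhibition of the yeast strain was measured after compound exposure and expressed relative to vehicle-treated controls. The strain carries defined defects in DNA damage repair.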

[7] = at 5.0 µM (retest, dose inferred, filed as 0.5)
[8] = at 50.0 µM (retest, dose inferred, filed as 5.0)

Row | Structure (SMILES) | growth inhibition [1, 7] | growth inhibition [1, 8] | growth inhibition ([1]; at 50.0 µM) | growth inhibition [2, 7] | growth inhibition [2, 8] | growth inhibition ([2]; at 50.0 µM) | growth inhibition [3, 7] | growth inhibition [3, 8] | growth inhibition ([3]; at 50.0 µM) | growth inhibition [4, 7] | growth inhibition [4, 8] | growth inhibition ([4]; at 50.0 µM) | growth inhibition [5, 7] | growth inhibition [5, 8] | growth inhibition ([5]; at 50.0 µM) | growth inhibition [6, 7] | growth inhibition [6, 8] | growth inhibition ([6]; at 50.0 µM)
1 | Cc1ccc(S(=O)(=O)CC2COC(CS(=O)(=O)c3ccc(C)cc3)CO2)cc1 (configuration not stated) | 2% | 3% | -14.7% | 1% | 6% | 33.7% | 10% | -6% | 3% | 8% | 5% | 33.1% | 2% | 11% | 66.4% | -2% | 1% | 28.8%
2 | Brc1ccc2[nH]c3ccccc3c2c1 | 2% | 33% | 57.7% | -4% | 67% | 44.9% | -3% | 47% | 86.8% (active) | -2% | 65% | 54.2% | 3% | 57% | 55.2% | 4% | 75% (active) | 90% (active)
3 | C(=P(c1ccccc1)(c1ccccc1)c1ccccc1)[P+](c1ccccc1)(c1ccccc1)c1ccccc1.[Br][Cu][Br] | 98% (active) | 99% (active) | 99.2% (active) | 99% (active) | 99% (active) | 99.5% (active) | 99% (active) | 99% (active) | 99.2% (active) | 98% (active) | 99% (active) | 98% (active) | 98% (active) | 99% (active) | 99% (active) | 99% (active) | 99% (active) | 99.3% (active)
4 | O=C1OC(c2ccc(O)cc2)=C(c2ccccc2)C1c1ccccc1 (configuration not stated) | 9% | 36% | 99.4% (active) | -7% | 29% | 99.5% (active) | -10% | 47% | 99.5% (active) | 4% | 26% | 99.5% (active) | 2% | 29% | 99.4% (active) | 10% | 67% | 99.5% (active)
5 | CCC[CH2][Sn]([CH2]CCC)([O]C(=O)c1cc(OC)c(OC)cc1OC)[O]C(=O)c1cc(OC)c(OC)cc1OC | 88% (active) | 88% (active) | 89.8% (active) | 90% (active) | 90% (active) | 91.5% (active) | 87% (active) | 87% (active) | 90.1% (active) | 79% (active) | 79% (active) | 91.2% (active) | 85% (active) | 85% (active) | 87.2% (active) | 84% (active) | 84% (active) | 89.5% (active)
6 | COC1CCC2(C)C(=CCC3C4CC(OC(C)=O)CC4(C)CCC32)C1 (configuration not stated) | 0% | 5% | 5.25% | -2% | 5% | 0.45% | 2% | 3% | -4.15% | -1% | 4% | 9.5% | 0% | 6% | -7.3% | 2% | 9% | -4.2%
7 | O=C(O)/C(Cl)=C(/Cl)C(=O)Nc1cccc(Cl)c1 | 45% | 98% (active) | 90.9% (active) | 50% | 100% (active) | 86.2% (active) | 42% | 100% (active) | 88.6% (active) | 32% | 99% (active) | 89.1% (active) | 63% | 99% (active) | 89.9% (active) | 50% | 99% (active) | 92.4% (active)
8 | ICCCCSc1cc(-c2ccccc2)[o+]c2ccccc12 | 23% | 92% (active) | 93% (active) | 10% | 51% | 72.2% (active) | 19% | 75% (active) | 75.2% (active) | 1% | 49% | 24.3% | 7% | 85% (active) | 75.4% (active) | 11% | 71% (active) | 88.8% (active)
9 | C[P+](c1ccccc1)(c1ccc(Cl)cc1)c1ccc(Cl)cc1 | -26% | 72% (active) | 50.6% | -3% | 28% | 28.7% | 0% | 81% (active) | 71.9% (active) | -3% | 1% | -39.3% | -1% | 75% (active) | 69.5% | 12% | 59% | 46.9%
